HCV inhibitor: qHTS Assay for Inhibitors of Hepatitis C Virus (HCV); AID 651820, 2012; Huh7.5.1 HCVcc-Cre infection, luciferase reporter, 44 h; hit rate 3.4% among 340,000; Potency, µM (doses to about 41.8 µM), actives largely listed as inhibitors
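1,000 cells/well; 4 h culture; + compound; + HCVcc-Cre (~0.5 moi); 44 h; luciferase substrate, RT 15 min; read 15 sec.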
MARV entry inh: qHTS for inhibitors of binding or entry into cells for Marburg Virus; AID 540276, 2011; hit rate 1.8% among 300,000; Potency, µM (series often up to 37.8 µM), hits mostly inhibitors; Marburg virus pseudotyped entry inhibition, cell reporter; calls by dose curve; tested in HEK293 cells
FMDV inh: High Throughput Screening for Foot and Mouth Disease Virus Antivirals. Potency, µM (titrated, usually from 57.9 µM), actives largely listed as inhibitors. AID 1159524, 2015. hit rate 1.2% among 410,000. FMDV antiviral cell-based qHTS; calls by dose curve; tested in HEK293T cells; further: read-out not given here; nearly all actives have a fitted effect of over 45% in size
RE007 growth inh: qHTS Assay for Inhibitors of the HIV-1 protein Vpr. S. pombe RE007 Vpr strain, BacTiter-Glo ATP luminescence, 24 h. Potency, µM (doses to about 92.2 µM), hits mostly inhibitors. hit rate 0.21% among 360,000; active means well fitted falling curve with a large enough effect; inconclusive means small, poorly fitted or top-dose-only effect; inactive means no such curve, though single readings can be large or run the other way; further: nearly all actives have a fitted effect of over 50% in size
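Fission yeast RE007 carrying one integrated HIV-1 vpr copy, seeded at OD 0.01 in PMG+AL medium with 23 nL pinned compound. Grown 24 h at 30 degrees; viability read by BacTiter-Glo luminescence after 5 min.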
LASV entry inh: qHTS for Inhibitors of binding or entry into cells for Lassa Virus; Lassa virus pseudotype entry inhibition, cell reporter; AID 540256, 2011; Potency, µM (series often up to 37.9 µM), hits mostly inhibitors; hit rate 1.2% among 300,000; calls by dose curve; tested in HEK293 cells; further: nearly all actives have a fitted effect of over 50% in size
Sm TGR inh: qHTS Assay for the Inhibitors of Schistosoma Mansoni Peroxiredoxins; purified TGR, DTNB reduction, TNB absorbance 405 nm; hit rate 3% among 360,000; Schistosoma mansoni thioredoxin glutathione reductase (TGR), Q962Y6; Potency, µM (doses to about 114 µM), actives largely listed as inhibitors; further: nearly all actives have a fitted effect of over 60% in size
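TGR 20 nM + NADPH 100 uM (dispensed conc.), cpd preinc 15 min RT; start with NADPH (500 uM addition) then DTNB (15 mM addition). Kinetic TNB absorbance, 405 nm filter. Four-parameter Hill fit across titration.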
Of the large screens only hits and unclear results are named; the others gave an inactive call. Sampled rows, rich in hits. Any-hit rate of the full collection: about 7.2%. Unless noted, the call rests on the fitted dose curve; in most records, active means well fitted curve in the direction sought with a large enough effect; inconclusive means small, poorly fitted or top-dose-only effect, or another doubt; inactive means no such curve, though single readings can be large; an effect the other way counts as inactive or inconclusive.

Cc1oc2c(c1C(=O)NCc1cccnc1)C(=O)c1ccccc1C2=O	HCV inhibitor 1.6µM, FMDV inh 3.2µM (no result: MARV entry inh, LASV entry inh)
Cc1ccc(N=Cc2cc(Cc3ccccc3Cl)cc([N+](=O)[O-])c2O)c(O)c1	Sm TGR inh 11µM
NS(=O)(=O)c1ccc(N=Cc2c(O)[nH]c3ccc4ncsc4c23)cc1	LASV entry inh 7.1µM (no result: HCV inhibitor, MARV entry inh, FMDV inh, RE007 growth inh, Sm TGR inh)
COc1ccc(C2CC(=O)c3cnc(Nc4cc(C)cc(C)c4)nc3C2)cc1 (configuration not stated)	LASV entry inh 0.46µM
COc1cccc(N2CCN(C(=O)CN3CCSc4ccccc43)CC2)c1	FMDV inh inconclusive (no result: HCV inhibitor, MARV entry inh, RE007 growth inh)
CCCNC(=O)c1n[nH]c(=O)c2ccccc12	none
COc1ccc(-c2nnc(-c3ccc(C)cc3)o2)cc1	MARV entry inh inconclusive
Cc1c(NS(=O)(=O)c2ccccc2)cc(Cl)c(O)c1C	HCV inhibitor inconclusive, Sm TGR inh 3.5µM
COc1ccc(CCNc2ncnc3c2cnn3-c2ccc(C)c(Cl)c2)cc1	none (no result: HCV inhibitor, MARV entry inh, RE007 growth inh)
COc1cccc(-c2cc(C(F)(F)F)nc(NCc3ccc(F)cc3)n2)c1	none (no result: HCV inhibitor, RE007 growth inh)
CC(C)Cc1nc(SCC(=O)N2CCOCC2)c2c(=O)n(C)c(=O)n(C)c2n1	none (no result: MARV entry inh, LASV entry inh)
COc1ccc(-c2sc3cc(OC)c(OC)cc3c2C#CCO)cc1	HCV inhibitor 1µM (no result: MARV entry inh, LASV entry inh, Sm TGR inh)
O=C1C=CC2(O[C@H](c3ccccc3)[C@@H](c3ccccc3)O2)[C@H](Sc2ccccc2O)C1	HCV inhibitor inconclusive, MARV entry inh inconclusive, FMDV inh 7.9µM, RE007 growth inh 40µM, LASV entry inh 6.3µM (no result: Sm TGR inh)
N#CC1(NC(=O)CN2C(=O)c3ccccc3C2=O)CCCCC1	none (no result: MARV entry inh, LASV entry inh)
COc1ccccc1Oc1ccc(Oc2ccccc2OC)cc1	MARV entry inh 10µM, LASV entry inh inconclusive
CN(C)c1ncc2nc(-c3ccc(F)cc3)c(=O)n(C[C@H]3CCCO3)c2n1	none (no result: HCV inhibitor, MARV entry inh, RE007 growth inh, LASV entry inh, Sm TGR inh)
CC1=C(C(=O)OCc2ccccc2)N2C(=O)[C@@H](NC(=O)COc3ccccc3)[C@H]2SC1	none (no result: MARV entry inh, LASV entry inh)
COc1ccc(Cn2nnnc2CN2CCC(c3nc4ccccc4s3)CC2)cc1	HCV inhibitor 25.1µM, MARV entry inh inconclusive, FMDV inh 20µM, LASV entry inh inconclusive
C=CCN=C1NN=C(c2cc(C)n(CC=C)c2C)CS1	HCV inhibitor inconclusive, MARV entry inh inconclusive, FMDV inh 18µM, LASV entry inh inconclusive
COc1cc(OC)c2ccc(=O)oc2c1C(CCN1CCOCC1)c1ccc2c(c1)OCO2 (configuration not stated)	none (no result: MARV entry inh, LASV entry inh, Sm TGR inh)
CCOc1ccccc1C1C(C(=O)N2CCCCC2)=C(C)Nc2nc3ccccc3n21 (configuration not stated)	none (no result: HCV inhibitor, RE007 growth inh)
O=C(CSc1ccc2ccccc2c1)NCCc1ccc(O)c(O)c1	HCV inhibitor inconclusive, FMDV inh inconclusive, LASV entry inh inconclusive, Sm TGR inh 11µM
CCc1nn(CC(=O)NC2CC2)c(=O)c2cc3c(OC)cccc3n12	none (no result: HCV inhibitor, RE007 growth inh, LASV entry inh)
C(=C\c1nc(N2CCCC2)c2ccccc2n1)/c1ccccc1	HCV inhibitor inconclusive, MARV entry inh 7.1µM, FMDV inh inconclusive, LASV entry inh inconclusive
CC(C)n1nnc2cc(C(=O)O)ccc21	none (no result: HCV inhibitor, MARV entry inh, RE007 growth inh, LASV entry inh, Sm TGR inh)
CCn1c(C)nc([N+](=O)[O-])c1C(=O)O	none
C[C@H]1CCC/C=C/[C@@H]2C[C@H](O)C[C@H]2[C@@H](O)/C=C/C(=O)O1	HCV inhibitor inconclusive, MARV entry inh 0.28µM, LASV entry inh 0.4µM (no result: Sm TGR inh)
Cc1nc([N+](=O)[O-])cn1CC(=O)c1ccc(F)cc1	none
CCOc1ccc(C(CC(=O)Nc2cc(C)c(Cl)cc2OC)N2Cc3ccccc3C2=O)cc1OC (configuration not stated)	none (no result: HCV inhibitor, MARV entry inh, RE007 growth inh)
O=C1CC(c2ccco2)Cc2nc(N3CCc4ccccc4C3)ncc21 (configuration not stated)	LASV entry inh inconclusive, Sm TGR inh 32µM
COc1ccc(C(CNC(=O)c2cc3ccccc3o2)N2CCCCC2)cc1 (configuration not stated)	HCV inhibitor 16µM, LASV entry inh inconclusive
COCc1cc2cc3c(cc2c2c(C(=O)OC)c(C(=O)OC)c(C(=O)OC(C)(C)C)n12)OCO3	LASV entry inh inconclusive (no result: HCV inhibitor, FMDV inh, RE007 growth inh, Sm TGR inh)
Cc1ccc(CCN2C(=O)c3ccc(C(=O)O)cc3C2=O)cc1	none (no result: HCV inhibitor, MARV entry inh, FMDV inh, RE007 growth inh, LASV entry inh)
COc1ccccc1-c1nc(C#N)c(N2CC(C)CC(C)C2)o1 (configuration not stated)	Sm TGR inh 1.1µM (no result: MARV entry inh, LASV entry inh)
COc1ccc(C(CNC(=O)Cc2ccccc2F)N2CCCCC2)cc1 (configuration not stated)	none
